Composite z-score and z-score data for five compounds are collected here from PubChem BioAssay.

Calls of active or inactive are those of the source.

Assay [1] can be described thus: small molecules captured by biotinylated probe aFSTL3 – biochemical, small-molecule microarray, fluorescence 635/667, stem cell growth factor project, primary screen (AID 1064).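 Also: measures binding of the biotinylated anti-FSTL3 antibody to printed compounds.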 The note with it: higher = more signal.
Assay [2] in a line: binders from COS7 lysate, DM2A8 probe, primary screen, torsin A project, cell lysate, small-molecule microarray, fluorescence 635/667 (AID 1065). The conditions noted are these: higher = more signal, COS7 lysate expressing mutant human TOR1A.
A short description of assay [3]: small molecules captured by biotinylated probe aFGF2 – biochemical, small-molecule microarray, fluorescence 635/667, stem cell growth factor project, primary screen (AID 1067).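 Also: measures binding of biotinylated aFGF2 protein to printed compounds on slides; z-score merges feature fluorescence and signal-to-noise across triplicate slides.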 The conditions noted are these: higher = more signal.
The nature of assay [4]: small molecules captured by biotinylated probe aFGF10 – biochemical, small-molecule microarray, fluorescence 635/667, stem cell growth factor project, primary screen (AID 1071).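 Also: score merges 667 nm spot intensity and signal to noise from triplicate slides.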 The note with it: higher = more signal.
Assay [5] deals with Neurogenic locus notch homolog protein 2 (Homo sapiens) (UniProt Q04721). The experiment in a line: small molecules binding Notch2 protein – biochemical, small-molecule microarray, 635 nm fluorescence, stem cell growth factors, primary screen (AID 1073). The conditions noted are these: higher = more signal.
Assay [6] concerns the target Pro-neuregulin-1, membrane-bound isoform (Homo sapiens) (UniProt Q02297). Nature of the assay: small molecules binding neuregulin-1 protein – biochemical, small-molecule microarray, fluorescence 635/667, psychiatric disease protein project, primary screen (AID 1075).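 Also: score combines 667 nm spot fluorescence with signal to noise.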 The conditions noted are these: NRG1 binding, 635 nm fluorescence, higher = more signal.
Assay [7] has as its system Neuregulin-1 EGF-like domain. Nature of the assay: small molecules binding NRG1 EGF domain – biochemical, small-molecule microarray, 635 nm fluorescence, primary screen (AID 1081).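 Also: binding of the protein to compounds printed on small-molecule microarray slides.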 The note with it: higher = more signal.
Assay [8] can be described thus: FRG1 expression reporter modulators in myotubes – cell-based, C2C12 myotubes, firefly/Renilla luciferase, luminescence, FRG1 inhibition for FSHD, primary screen (AID 1084). The conditions noted are these: FRG1 promoter luciferase, higher = more signal, called active from +8 up or from −8 down.
Assay [9] in a line: small molecules captured by biotinylated probe aFST – biochemical, small-molecule microarray, fluorescence 635/667, stem cell growth factor project, primary screen (AID 1086).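 Also: score merges 667 nm fluorescence with signal-to-noise of each printed compound spot.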 The conditions noted are these: higher = more signal.
Assay [10] can be described thus: binders of probe aHhip on microarray, primary screen, stem cell growth factor project, biochemical, small-molecule microarray, fluorescence 635/667 (AID 1087).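 Also: score merges spot fluorescence at 667nm with spot signal to noise ratio.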 The conditions noted are these: higher = more signal.
The subject of assay [11] is PRMT1 (protein arginine N-methyltransferase 1). Nature of the assay: small molecules binding arginine methyltransferase PRMT1 – biochemical, small-molecule microarray, 635 nm fluorescence, primary screen (AID 1088).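 Also: binding of Prmt1 protein to compounds spotted on small-molecule microarray slides.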 The conditions noted are these: higher = more signal.
A short description of assay [12]: growth effects on S. cerevisiae YJM789 – YJM789 clinical isolate, OD600, 24 h, basal, primary screen (AID 1089).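 Also: growth of clinical yeast isolate S. cerevisiae YJM 789 seeded 1000 cells per well; test concentration not given here.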 The note with it: higher = more signal, called active from +8 up or from −8 down.
The nature of assay [13]: S. pombe growth modifiers, basal conditions – strain 972, OD600, 24 h, no modulator, primary screen (AID 1090).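 Also: basal condition with compound alone and no growth modifier present; test concentration not given here.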 The note with it: S. pombe 972 growth, higher = more signal, called active from +8 up or from −8 down.
A short description of assay [14]: budding yeast growth modifiers under rapamycin – strain BY4716, OD600, 96 h, primary screen (AID 1091). Also: test concentration not given here. The note with it: S. cerevisiae BY4716 + rapamycin, higher = more signal, called active from +8 up or from −8 down.
The target in assay [15] is Torsin-1A-interacting protein 2 (Homo sapiens) (UniProt Q8NFQ8). The experiment in a line: small molecules binding lysate-expressed LULL1 – cell lysate, human LULL1 lysate, 635/667 nm fluorescence, primary screen (AID 1092).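 Also: probe is lysate of COS7 cells overexpressing human LULL1; score merges per-feature 667 nm fluorescence with signal-to-noise.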 The note with it: small-molecule microarray, hLULL1 lysate binding, 635 nm fluorescence; higher = more signal.
Sequence of Torsin-1A-interacting protein 2 (Homo sapiens) (Q8NFQ8 whole entry, looked up): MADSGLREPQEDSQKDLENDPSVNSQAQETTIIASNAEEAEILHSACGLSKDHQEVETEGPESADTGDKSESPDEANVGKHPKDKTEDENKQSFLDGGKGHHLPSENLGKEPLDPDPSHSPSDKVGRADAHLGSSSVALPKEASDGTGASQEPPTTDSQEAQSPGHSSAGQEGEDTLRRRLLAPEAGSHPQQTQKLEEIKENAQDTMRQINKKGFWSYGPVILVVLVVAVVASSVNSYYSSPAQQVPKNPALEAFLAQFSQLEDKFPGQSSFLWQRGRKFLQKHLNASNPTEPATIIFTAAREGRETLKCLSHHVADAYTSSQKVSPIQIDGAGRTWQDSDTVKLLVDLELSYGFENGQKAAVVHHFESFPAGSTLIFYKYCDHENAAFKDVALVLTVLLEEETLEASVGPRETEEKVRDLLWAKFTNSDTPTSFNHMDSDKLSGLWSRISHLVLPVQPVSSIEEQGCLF
Assay [16] in a line: optical density change of DRC41 E. coli – strain DRC41, OD650, 24 h, E. coli filamentation project, primary screen (AID 1093).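 Also: MC1000 strain lacking acrAB efflux and sulA so SOS filamentation is blocked; test concentration not given here.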 The conditions noted are these: E. coli DRC41 growth, higher = more signal, called active from +8 up or from −8 down.
A short description of assay [17]: probe aLefty2 binding to arrayed compounds – biochemical, biotinylated probe, 635/667 nm fluorescence, primary screen (AID 1094).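 Also: score merges spot fluorescence near 667 nm with spot signal-to-noise ratio.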 The note with it: small-molecule microarray, higher = more signal.
Assay [18] relates to Noggin (protein binding on small-molecule microarray). Nature of the assay: small molecules binding Noggin protein – biochemical, 635/667 nm fluorescence, primary screen (AID 1095).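 Also: score merges 667 nm feature fluorescence with signal to noise over triplicate slides.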 The conditions noted are these: 635 nm fluorescence, higher = more signal.
For assay [19], the target named is Neurogenic locus notch homolog protein 3 (Homo sapiens) (UniProt Q9UM47). Nature of the assay: small molecules binding NOTCH3 protein – biochemical, 635/667 nm fluorescence, primary screen (AID 1096). The conditions noted are these: small-molecule microarray, 635 nm fluorescence, higher = more signal.
Sequence of Neurogenic locus notch homolog protein 3 (Homo sapiens) (Q9UM47 whole entry, looked up): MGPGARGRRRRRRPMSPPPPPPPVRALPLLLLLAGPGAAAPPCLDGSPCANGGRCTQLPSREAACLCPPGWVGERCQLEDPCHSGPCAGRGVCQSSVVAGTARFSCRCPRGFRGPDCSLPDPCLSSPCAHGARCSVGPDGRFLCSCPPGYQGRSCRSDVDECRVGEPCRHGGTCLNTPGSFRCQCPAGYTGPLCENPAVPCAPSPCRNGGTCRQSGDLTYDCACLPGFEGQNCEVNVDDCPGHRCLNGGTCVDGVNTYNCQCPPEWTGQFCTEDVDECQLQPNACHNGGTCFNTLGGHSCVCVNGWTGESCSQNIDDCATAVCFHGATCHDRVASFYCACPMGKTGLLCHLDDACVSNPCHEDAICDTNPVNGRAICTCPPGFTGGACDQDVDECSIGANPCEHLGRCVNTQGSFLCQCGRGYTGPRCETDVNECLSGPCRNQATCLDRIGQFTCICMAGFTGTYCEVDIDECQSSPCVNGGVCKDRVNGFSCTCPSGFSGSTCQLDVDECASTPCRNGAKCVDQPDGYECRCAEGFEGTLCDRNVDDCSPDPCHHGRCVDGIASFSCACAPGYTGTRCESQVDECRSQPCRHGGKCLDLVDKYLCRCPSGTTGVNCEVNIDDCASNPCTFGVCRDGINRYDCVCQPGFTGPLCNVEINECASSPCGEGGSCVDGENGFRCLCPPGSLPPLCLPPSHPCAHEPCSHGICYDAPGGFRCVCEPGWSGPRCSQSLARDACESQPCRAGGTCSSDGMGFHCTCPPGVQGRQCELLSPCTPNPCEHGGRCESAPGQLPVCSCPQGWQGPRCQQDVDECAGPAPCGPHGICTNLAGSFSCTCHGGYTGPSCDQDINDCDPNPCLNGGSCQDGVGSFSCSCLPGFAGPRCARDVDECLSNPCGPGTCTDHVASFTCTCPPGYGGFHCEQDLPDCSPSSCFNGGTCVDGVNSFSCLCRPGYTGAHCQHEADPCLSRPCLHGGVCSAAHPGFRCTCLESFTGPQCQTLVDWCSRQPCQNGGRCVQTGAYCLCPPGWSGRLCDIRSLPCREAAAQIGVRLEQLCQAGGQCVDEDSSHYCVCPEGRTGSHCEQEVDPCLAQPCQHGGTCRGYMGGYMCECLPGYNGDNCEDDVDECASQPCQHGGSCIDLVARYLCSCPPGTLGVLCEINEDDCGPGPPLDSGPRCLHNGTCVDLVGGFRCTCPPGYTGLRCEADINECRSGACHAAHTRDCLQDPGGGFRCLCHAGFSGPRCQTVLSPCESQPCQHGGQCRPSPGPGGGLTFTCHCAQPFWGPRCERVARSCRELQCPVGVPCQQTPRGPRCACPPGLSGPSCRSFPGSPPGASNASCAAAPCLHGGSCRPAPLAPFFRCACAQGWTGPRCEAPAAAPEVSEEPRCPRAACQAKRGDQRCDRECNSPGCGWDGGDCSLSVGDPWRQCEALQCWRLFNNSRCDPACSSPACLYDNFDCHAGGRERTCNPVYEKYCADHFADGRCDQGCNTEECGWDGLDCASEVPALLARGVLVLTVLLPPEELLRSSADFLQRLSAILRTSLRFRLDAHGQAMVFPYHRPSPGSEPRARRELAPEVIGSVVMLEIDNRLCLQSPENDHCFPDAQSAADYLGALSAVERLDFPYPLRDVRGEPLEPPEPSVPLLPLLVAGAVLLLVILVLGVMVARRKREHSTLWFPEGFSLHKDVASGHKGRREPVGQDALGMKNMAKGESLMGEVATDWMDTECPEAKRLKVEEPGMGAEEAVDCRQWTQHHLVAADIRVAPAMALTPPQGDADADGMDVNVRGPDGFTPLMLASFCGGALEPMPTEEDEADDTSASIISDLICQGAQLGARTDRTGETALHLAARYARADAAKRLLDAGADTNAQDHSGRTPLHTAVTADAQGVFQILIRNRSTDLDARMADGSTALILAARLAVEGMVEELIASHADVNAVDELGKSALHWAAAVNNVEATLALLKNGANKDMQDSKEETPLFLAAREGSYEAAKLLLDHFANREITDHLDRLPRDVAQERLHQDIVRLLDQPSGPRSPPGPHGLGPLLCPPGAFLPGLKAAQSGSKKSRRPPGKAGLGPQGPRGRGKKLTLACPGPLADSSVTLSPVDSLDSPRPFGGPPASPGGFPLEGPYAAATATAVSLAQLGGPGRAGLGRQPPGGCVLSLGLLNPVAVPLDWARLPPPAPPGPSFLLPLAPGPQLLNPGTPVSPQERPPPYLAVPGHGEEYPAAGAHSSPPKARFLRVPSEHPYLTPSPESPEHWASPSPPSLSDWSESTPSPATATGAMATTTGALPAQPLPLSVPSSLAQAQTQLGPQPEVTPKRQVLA
Assay [20] in a line: probe aEGFR binding to arrayed compounds – biochemical, biotinylated probe, 635/667 nm fluorescence, primary screen (AID 1097).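 Also: probe is a biotinylated anti-EGFR antibody binding compounds printed on slides; score combines fluorescence near 667 nm and signal to noise of each spot.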 The conditions noted are these: small-molecule microarray, higher = more signal.

Sequence of Pro-neuregulin-1, membrane-bound isoform (Homo sapiens) (Q02297 whole entry, looked up, the tested form may be a part, canonical isoform): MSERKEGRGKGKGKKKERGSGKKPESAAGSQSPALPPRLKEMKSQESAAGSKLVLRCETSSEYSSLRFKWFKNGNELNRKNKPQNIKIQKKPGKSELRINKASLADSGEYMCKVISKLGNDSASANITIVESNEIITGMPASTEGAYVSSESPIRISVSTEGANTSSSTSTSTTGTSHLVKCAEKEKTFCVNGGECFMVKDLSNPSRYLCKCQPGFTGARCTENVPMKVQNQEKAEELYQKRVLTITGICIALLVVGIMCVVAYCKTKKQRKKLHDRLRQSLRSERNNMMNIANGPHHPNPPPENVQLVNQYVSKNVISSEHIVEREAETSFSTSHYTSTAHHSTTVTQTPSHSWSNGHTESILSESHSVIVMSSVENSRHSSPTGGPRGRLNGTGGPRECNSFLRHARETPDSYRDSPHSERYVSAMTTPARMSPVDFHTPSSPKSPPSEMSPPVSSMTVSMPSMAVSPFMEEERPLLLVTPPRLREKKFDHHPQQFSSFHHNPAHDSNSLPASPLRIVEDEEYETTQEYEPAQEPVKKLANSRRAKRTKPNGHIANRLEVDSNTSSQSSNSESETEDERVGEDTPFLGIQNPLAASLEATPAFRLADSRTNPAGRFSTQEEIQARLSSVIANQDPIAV

With `CC(C)=CCCC(C)=CCON=C1C[C@@H](O)[C@@H](O)[C@@H]2[C@@H]3C(=O)N(C(C)(C)C)C(=O)[C@@H]3CC[C@@H]12`, the composite z-score in assay [1] was 0.0454; in [2] it was 0.113; in [3] it was -0.0473; in [4] it was 0.257; in assay [5], 0.0729; in assay [6], -0.0925. Besides, the composite z-score in assay [7] was 0.184; in assay [9] it was 0.13; in [10] it was -0.191; in assay [11] it was -0.305; in assay [15], 0.197; in [17] it was -0.0615. Besides, the figures for the composite z-score in assay [18], in [19] and in [20] were 0.386, 0.605 and -0.0594, respectively. For the same compound, the z-score in assay [8] was -0.519 (inactive); in assay [12] it was 0.286 (inactive); in assay [13], 0.451 (inactive); in assay [14], 0.361 (inactive); in [16], -0.636 (inactive).

As to `O=C1CCCC=C1C(CCc1ccccc1)OC(=O)c1ccc(Br)cc1` (stereo not given), the composite z-score in [1] is -0.351; in assay [2] it was 0.0329; in assay [3], -0.0841; in assay [4], 0.335; in [5], 0.047; in assay [6], -0.532. Further, the composite z-score in [7] was -0.529; in assay [9], -0.205; in [10], -0.137; in [11] it was -0.429; in assay [15] it was -0.699; in assay [17], -0.159. The composite z-score in [18] is 0.354; in assay [19] it was -0.445; in assay [20] it was -0.12. In addition, the z-score was 3.31 (inactive) in assay [8]; -0.596 (inactive) in assay [12]; -2.94 (inactive) in assay [13]; -2.46 (inactive) in assay [14]; 0.037 (inactive) in assay [16].

For the compound `COc1cccc([C@H]2Oc3ccc(OC)cc3C(=NOC(C)CN3CCCCc4nc(C)c(C)cc43)[C@@H]2O)c1` (stereo not given in full), the composite z-score in [1] is 0.161; in [2], -0.0173; in [3], -0.0005; in assay [4], 0.561; in assay [5], 0.0879; in assay [6] it was 0.996. Besides, the composite z-score in assay [7] was 0.632; in [9], -0.0285; in assay [10], 0.0854; in [11], 1.03; in [15], 1.45; in assay [17], 0.0344. Moreover, the composite z-score in [18] came to 0.0286; in [19], 0.32; in [20] it was 0.044. In addition, the z-score in assay [8] was -2.06 (inactive); in [12], -0.915 (inactive); in assay [13], -1.19 (inactive); in assay [14], -1.48 (inactive); in [16], 1.25 (inactive).

As for `CC(C)=CCCC(C)=CCON=C1C[C@@H](O)[C@@H](O)[C@@H]2[C@@H]3C(=O)N(c4ccc(F)cc4F)C(=O)[C@@H]3CC[C@H]12`, the composite z-score in assay [1] is -0.292; in assay [2] it was 0.611; in assay [3], -0.174; in assay [4] it was 0.03; in [5] it was 1; in assay [6] it was 1.06. For the same compound, the composite z-score in assay [7] is 0.849; in assay [9], 0.573; in [10], 0.0976; in assay [11], 1.54; in assay [15], 2.05; in [17] it was -0.0413. In addition, the results for the composite z-score in assay [18], in [19] and in [20] were 0.819, 1.09 and -0.0372, respectively. Also, the z-score in assay [8] was -0.389 (inactive); in [12], -0.912 (inactive); in assay [13] it was -0.964 (inactive); in [14] it was -1.53 (inactive); in [16], -0.159 (inactive).

In the case of `Cc1ccc(S(=O)(=O)NC(CCc2ccccc2)CC(=O)C(C)(C)C)cc1` (stereo not given), the composite z-score in [1] is -0.651; in assay [2] it was 0.339; in assay [3], -0.228; in assay [4] it was 0.711; in [5], 0.747; in assay [6], 0.132. Moreover, the composite z-score in [7] is 0.459; in assay [9], 0.195; in assay [10] it was -0.261; in assay [11], 1.09; in [15] it was 0.69; in [17], 0.422. Moreover, the composite z-score in assay [18] was 0.409; in assay [19] it was 1.14; in assay [20] it was 0.045. Further, the z-score in assay [8] is -3.04 (inactive); in [12], -1.18 (inactive); in assay [13], -1.76 (inactive); in [14], 0.269 (inactive); in assay [16], 0.361 (inactive).
